Source: PubChem BioAssay
VACV Venus inh = inhibitors of vaccinia virus (Venus reporter); Potency, µM (doses to about 36.5 µM), most hits filed as inhibitors; Vaccinia virus Venus reporter expression, fluorescence; hit rate 0.46% among 330,000; calls by dose curve; tested in A549 cells; also: nearly all actives have a fitted effect of over 30% in size
FMDV antiviral = blocks foot and mouth disease virus; Potency, µM (top dose mostly 57.9 µM), most hits filed as inhibitors; FMDV antiviral cell-based qHTS; hit rate 1.2% among 410,000; calls by dose curve; tested in HEK293T cells; also: read-out not given here; nearly all actives have a fitted effect of over 45% in size
HCV inh = blocks hepatitis C virus | Huh7.5.1 HCVcc-Cre infection, luciferase reporter, 44 h | Potency, µM (top dose mostly 41.8 µM), actives largely listed as inhibitors | hit rate 3.4% among 340,000 | AID 651820
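Compounds are dispensed onto cells plated 4 h earlier at 1,000 per well, with HCVcc-Cre virus (about 0.5 moi) added next. Following 44 h of culture, luminescent signal is measured for 15 sec after 15 min with substrate at room temperature.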
Vaccinia mCherry = vaccinia inhibition (mCherry reporter); Vaccinia virus mCherry reporter infection, fluorescence; Potency, µM (doses to about 36.5 µM), most hits filed as inhibitors; hit rate 0.63% among 310,000; calls by dose curve; tested in A549 cells; also: nearly all actives have a fitted effect of over 35% in size
Sm TGR block = inhibitors of Schistosoma mansoni thioredoxin glutathione reductase. Q962Y6. AID 485364. purified TGR, DTNB reduction, TNB absorbance 405 nm. Potency, µM (series often up to 114 µM), most hits filed as inhibitors. hit rate 3% among 360,000; also: nearly all actives have a fitted effect of over 60% in size
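Kinetic colorimetric format: TGR-catalysed, NADPH-driven DTNB reduction monitored via TNB absorbance. Enzyme dispensed at 20 nM; compound exposure 15 min at room temperature before reaction start.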
HCMV inh = blocks human cytomegalovirus replication; AID 1259415; activity change, negative = inhibition, % at 57.5 µM; HFF cells, HCMV-luciferase reporter, 72 h; hits give low values; hit rate 4.5% among 410,000; in the data active = activity change below about -60%; inconclusive = no clear call, values can overlap the other calls; inactive = above about -39%
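Steps: HFFs plated, 16 h 37C; compounds added; HCMV-luciferase added to MOI 1 PFU/cell; 72 h 37C; OneGlo reagent, 5 min room temperature; luminescence read, normalized to controls.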
Of the large screens only hits and unclear results are named; the others gave an inactive call. In the library only some 9.3% were active in any assay of this set; here they are far more common. Unless noted, calls follow the shape of the dose curve; as a rule, active = well fitted curve in the direction sought with a large enough effect; inconclusive = small, poorly fitted or top-dose-only effect, or another doubt; inactive = no such curve, though single readings can be large; an effect the other way counts as inactive or inconclusive.

Cc1ccc(-c2cc(C(=O)N/N=C/c3ccco3)[nH]n2)cc1	VACV Venus inh inconclusive, FMDV antiviral inconclusive (no result: Vaccinia mCherry)
Cc1ccc(NC(=O)CCc2c(C)nn(-c3ccc(N4CCCCC4)nn3)c2C)cc1F	none
O=[N+]([O-])c1ccccc1Nc1ccccc1[N+](=O)[O-]	none (no result: Sm TGR block)
CCCCOc1ccc(C(O)(CCC)CCN2CCOCC2)cc1 (centres undefined)	FMDV antiviral inconclusive, HCV inh inconclusive, Sm TGR block 39.8µM
Clc1ccc(-c2nnc3c4ccccc4nc(N4CCOCC4)n23)cc1Cl	HCMV inh -90
O=C(OC1CCCCC1=O)c1cc(=O)c2ccccc2o1 (centres undefined)	none
CC(C)OCCCNC(=O)c1c(N)n(/N=C/c2ccccn2)c2nc3ccccc3nc12	none
O=C(CCc1nnc2ccc(NCc3ccco3)nn12)N1CCCCC1	none (no result: VACV Venus inh, Vaccinia mCherry)
CCOC(=O)c1ccc(NC(=O)C(=O)NCc2ccc(/C=C(/C#N)C(=O)NCCOC)o2)cc1	HCV inh inconclusive
O=C(CCCC(=O)N(c1ccc2c(c1)OCCO2)C(C(=O)NC1CCCCC1)c1ccc(F)cc1)Nc1ccccn1 (centres undefined)	HCMV inh -68 (no result: FMDV antiviral)
Cc1[nH]nc(SCC(=O)N(C)c2ccccc2)c1[N+](=O)[O-]	none (no result: VACV Venus inh, Vaccinia mCherry)
CCOC(=O)C(=O)Nc1nccs1	HCMV inh inconclusive (no result: Sm TGR block)
O=C(Nc1ccc(-c2csc(-c3ccccc3)n2)cc1)c1ccccc1	HCV inh inconclusive, HCMV inh -101 (no result: VACV Venus inh, Vaccinia mCherry)
O=c1c2ccccc2nc(/C=C/c2ccccc2O)n1-c1ccccc1O	HCMV inh -98 (no result: VACV Venus inh, FMDV antiviral, HCV inh, Vaccinia mCherry)
CCOc1ccc(N(C(=O)/C=C/C(=O)Nc2cc(C)on2)C(C(=O)NC2CCCC2)c2ccccc2C)cc1 (centres undefined)	FMDV antiviral inconclusive, HCMV inh -93.2 (no result: VACV Venus inh, Vaccinia mCherry)
CCSc1nc(-c2ccccc2)c2cc(Cl)ccc2n1	none
O=S(=O)(Nc1ncccn1)c1ccc(NC(=S)Nc2ccc(Cl)cc2)cc1	Sm TGR block inconclusive, HCMV inh -64 (no result: VACV Venus inh, Vaccinia mCherry)
c1ccc(Nc2ccc(Nc3ccccc3)cc2)cc1	HCV inh inconclusive, Sm TGR block inconclusive
Cc1ccc(NC(=O)C2CCN(S(=O)(=O)c3ccc4c(c3)CCCC(=O)N4)CC2)c(Cl)c1	FMDV antiviral inconclusive (no result: HCV inh)
CCCCN(C)C(=O)CS(=O)(=O)Cc1nc(-c2cccc(OC)c2)oc1C	Sm TGR block 22.4µM
COc1ccc(NC(=O)c2ccc(-c3csc(C)n3)cc2)cc1	HCV inh 7.1µM, HCMV inh inconclusive
Cc1nc(-c2cccc(NC(=O)c3ccc(-n4cccn4)cc3)c2)cs1	FMDV antiviral inconclusive, HCV inh 11µM, HCMV inh inconclusive (no result: VACV Venus inh, Vaccinia mCherry)
O=C(Nc1ccc(F)cc1)C1C(c2ccccc2)C1(Cl)Cl (centres undefined)	FMDV antiviral inconclusive, HCMV inh -68
O=c1c2ccccc2nc(/C=C/c2ccccc2)n1-c1ccccc1F	none (no result: HCV inh)
CC(C)c1ccc(C2NC(=S)NC3=C2C(=O)CC(C)(C)C3)cc1 (centres undefined)	HCMV inh -71
Cc1ccc(S(=O)(=O)n2cnc3cc([N+](=O)[O-])ccc32)c(C)c1C	none
O=C(Nc1ccccc1Cl)C1C(c2ccccc2)C1(Cl)Cl (centres undefined)	none (no result: VACV Venus inh, Vaccinia mCherry)
Cc1ccc2c(CC(=O)Nc3cccc(Cl)c3C)coc2c1	none (no result: HCV inh)
COc1cc(CNC(=O)c2cc(-c3ccccc3)n[nH]2)cc(OC)c1OC	none (no result: HCV inh)
COC(=O)c1cccc(-n2nnnc2SCC(=O)Nc2cc(C)on2)c1	HCMV inh -91.0 (no result: Vaccinia mCherry)
CCOC(=O)C1=C(O)/C(=C\c2cccc(OC)c2)N=C1C	none (no result: FMDV antiviral)
CCOC(=O)C1CCN(c2c(NCc3ccc(C(=O)NCCOC)cc3)c(=O)c2=O)CC1	HCMV inh inconclusive (no result: Vaccinia mCherry)
C=CCNC(=O)C1CC2Cn3c(nc4ccccc43)C2N1C (centres undefined)	Sm TGR block inconclusive
Cc1ccc(C)c(S(=O)(=O)ON2C(=O)c3ccccc3C2=O)c1	FMDV antiviral inconclusive, Sm TGR block 0.89µM
COc1ccc(CNS(=O)(=O)CCNC(=O)c2ccc(OC)cc2)cc1	none
CCCCc1nc2ccccc2c(=O)n1-c1ccccc1[N+](=O)[O-]	none
CCn1cc2nc(SCc3ccccc3Cl)n(Cc3ccc(OC)cc3)c(=O)c2n1	none (no result: HCV inh)
CCOC(=O)CNC(=O)CSc1nc2sc(C)c(C)c2c(=O)n1C	HCV inh inconclusive (no result: VACV Venus inh, Vaccinia mCherry)
CN1C(=O)C(=Cc2ccc(N3CCOCC3)o2)C(=O)N(C)C1=S	none
CC(C(=O)Nc1nc(-c2ccc(F)cc2)cs1)N1C(=O)C2CC=CCC2C1=O (centres undefined)	FMDV antiviral 28.2µM
Cc1ccc(S(=O)(=O)NCC(=O)NCC(=O)N(C)Cc2ccc3ccccc3c2)cc1C	FMDV antiviral inconclusive, HCV inh 10µM
Nc1ccc(NC(=O)c2ccc(C(=O)Nc3ccc(N)cc3)cc2)cc1	none
C=CCN1C(=O)N/C(=C/c2ccc(N3CCOCC3)o2)C1=O	Sm TGR block 7.1µM, HCMV inh -63 (no result: VACV Venus inh, FMDV antiviral, Vaccinia mCherry)
Clc1ccc(-c2csc3ncnc(Sc4nnnn4-c4ccccc4)c23)cc1	VACV Venus inh inconclusive, Vaccinia mCherry 10µM (no result: FMDV antiviral, HCV inh, Sm TGR block, HCMV inh)
Cc1ccc(O)c(C(=O)c2cc(C(=O)NCCC(C)C)c(=O)n(CCC(C)C)c2)c1	HCV inh 10µM
Cc1ccc(N=CC=C2OC(C)(C)C(C)(C)O2)cc1	none
COc1ccc(S(=O)(=O)n2c(CCN3CCOCC3)nc3ccccc32)cc1	none
Cc1cc(C(=O)N/N=C/c2sc(N3CCOCC3)nc2-c2ccccc2)c(C)o1	HCV inh inconclusive, Sm TGR block inconclusive
Cc1c(NS(=O)(=O)c2ccc(C(=O)NCc3ccc(F)cc3)cc2)c(=O)n(-c2ccccc2)n1C	none (no result: VACV Venus inh, Vaccinia mCherry)
CC(=O)N1CCN(S(=O)(=O)c2cccc(C(=O)N(C)Cc3ccc(C)o3)c2)CC1	Sm TGR block 39.8µM
CCN(CC)CCN(Cc1cc2cc3c(cc2[nH]c1=O)OCCO3)C(=S)NCCOC	none (no result: HCV inh, Sm TGR block)
CNC(=O)Nc1ccc2snnc2c1	none
Cc1ccc(NC(=O)c2cc(S(=O)(=O)N3CCOCC3)c(Cl)cc2Cl)cc1	FMDV antiviral 25µM, Vaccinia mCherry inconclusive, HCMV inh inconclusive (no result: HCV inh)
COc1ccc(-c2nsc3c(N4CCCCC4C)ncnc23)cc1 (centres undefined)	FMDV antiviral 0.032µM, HCV inh inconclusive, HCMV inh -97 (no result: Sm TGR block)
COc1ccc(Cl)cc1N1CC(c2nc3ccccc3[nH]2)CC1=O (centres undefined)	HCMV inh -99
Cc1ccc(NC(=O)Nc2cccc([N+](=O)[O-])c2)cc1F	VACV Venus inh inconclusive, HCV inh 11µM, Vaccinia mCherry inconclusive, HCMV inh -100
CCOC(=O)C1=C(O)/C(=C/c2ccc(CNC(=O)C(=O)Nc3ccc(C)cc3)o2)N=C1C	Sm TGR block 18µM (no result: Vaccinia mCherry)
CC1NC(=O)NC1CCCCCC(=O)Nc1ccc(F)c(Cl)c1 (centres undefined)	none
Cc1ccc(/C=C/C(=O)Nc2nccs2)o1	Sm TGR block 28µM
Fc1ccc(-c2csc(/C=C/c3ccc4c(c3)OCO4)n2)cc1	none
Cc1cc(NC(=O)CCC(=O)N(c2ccccc2)C(C(=O)NC2CCCCC2)c2cccs2)no1 (centres undefined)	HCMV inh -64.6 (no result: Vaccinia mCherry)
